12-LOX inh: Primary qHTS assay for inhibitors of human arachidonate 12S-lipoxygenase (ALOX12): Round 2; Polyunsaturated fatty acid lipoxygenase ALOX12 (Homo sapiens), P18054; purified 12hLO, xylenol orange hydroperoxide absorbance; Potency, µM (highest dose often 108 µM), for the others: at the highest dose activity change, negative = inhibition, most hits filed as inhibitors; hit rate 1.1% among 580,000; AID 1671190, 2021; further: potency means the concentration at half of the fitted maximal effect; on the % scale 0 is the no-effect control and ±100 the full control effect
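Purified human 12hLO at 150 nM in 25 mM Hepes, 0.01% Triton X-100, pH 7.0, preincubated 15 min at room temperature with compound. Reaction started with 40 uM arachidonic acid, 30 min at room temperature. Hydroperoxide measured by Fe-xylenol orange, 573/405 nm absorbance ratio.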
Vif-APOBEC3G blk: qHTS for Inhibitors of Vif-A3G Interactions: qHTS; DNA dC->dU-editing enzyme APOBEC-3G (Homo sapiens), Q9HC16; hit rate 0.076% among 410,000; HeLa A3G-eYFP + Vif (tagged APOBEC3G with the HIV-1 protein that degrades it), YFP fluorescence, overnight; Potency, µM (series often up to 46.1 µM), for inactives: top-dose activity, negative = active, most hits filed as inhibitors; further: potency means the concentration at half of the fitted maximal effect; on the % scale 0 is the no-effect control and ±100 the full control effect; nearly all actives have a fitted effect of over 60% in size
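Read-out is eYFP fluorescence (Ex 488/Em 500-530) from Vif-expressing HeLa A3G-eYFP cells; more signal means A3G escaped Vif-mediated degradation. Cells plated overnight, compound pinned in, incubated overnight at 37 deg C.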
Vif-A3F inh: qHTS for Inhibitors of Vif-A3F Interactions: qHTS | HeLa A3F-eYFP + Vif (tagged APOBEC3F with the HIV-1 protein that degrades it), YFP fluorescence increase | Potency, µM (doses to about 46.1 µM), for inactives: at the highest dose activity, negative = active | hit rate 0.2% among 390,000 | AID 602313, 2012; further: potency means the concentration at half of the fitted maximal effect; % of control where 0% means no effect; nearly all actives have a fitted effect of over 65% in size
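Fluorescence increase (Ex 488/Em 500-530) after overnight compound treatment at 37 deg C flags inhibition of Vif-driven A3F-eYFP loss in stable HeLa A3F-eYFP/Vif cells seeded overnight beforehand.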
pAkt inh: HTS Assay for Inhibitors of Akt Phophorylation: Primary Screen; activity change, % for hits at 50 µM; AID 651550, 2012; hit rate 0.32% among 360,000; Neuro2A IGF-stimulated pAkt S473 HTRF, 20 min; stronger effect = lower value; in the data active means activity change below about -80%; inconclusive means mostly about -51% to -80%; further: on the % scale 0 is the no-effect control and ±100 the full control effect
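Neuro2A cells (4,500/well, DMEM with 0.5% FBS) were treated with compound at a single 50 µM final concentration, stimulated with 6 nM IGF for 20 min at 37 °C, and lysed. Phospho-Akt Ser473 was read by HTRF as 665/615 ratio ×10^4.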
PTAP TSG101 blk: qHTS Assay for Iinhibitors of HIV-1 Budding by Blocking the Interaction of PTAP/TSG101. Tumor susceptibility gene 101 protein (Homo sapiens), Q99816. Fluorescence polarization, FITC-PTAP peptide / Tsg101 binding. Potency, µM (titrated, usually from 115 µM), inactives show top-dose activity change, negative = inhibition, hits mostly inhibitors. 340,000 tested, under 10 active. AID 493005, 2010; active means well fitted inhibition curve with a large enough effect in the main read-out, with a control signal flat, not every such curve was filed as active; inconclusive means small, poorly fitted or top-dose-only effect, or effect the other way, or a change in a side signal; inactive means no such curve, though single readings can be large or run the other way; further: potency means the concentration at half of the fitted maximal effect; % of control where 0% means no effect
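FP read-out: FITC-PTAP peptide, 50 nM final, binding Tsg101 binding domain, 10 uM final; 20 min, r.t.; 10 mM HEPES pH 7.5, 0.15 M NaCl, 0.01% Tween 20, 3 mM EDTA, 0.1 mM TCEP.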
S-ASM inh: Inhibitors of Secretory Acid Sphingomyelinase (S-ASM): qHTS; hit rate 0.006% among 340,000; Potency, µM (series often up to 57.5 µM), for inactives: top-dose activity change, negative = inhibition, usual class: inhibitors; placental ASM, HMU-PC fluorogenic substrate, 60 min; Sphingomyelin phosphodiesterase (Homo sapiens), P17405; AID 504937, 2011; further: potency means the concentration at half of the fitted maximal effect
Target sequence (P17405 47-631 limits assumed): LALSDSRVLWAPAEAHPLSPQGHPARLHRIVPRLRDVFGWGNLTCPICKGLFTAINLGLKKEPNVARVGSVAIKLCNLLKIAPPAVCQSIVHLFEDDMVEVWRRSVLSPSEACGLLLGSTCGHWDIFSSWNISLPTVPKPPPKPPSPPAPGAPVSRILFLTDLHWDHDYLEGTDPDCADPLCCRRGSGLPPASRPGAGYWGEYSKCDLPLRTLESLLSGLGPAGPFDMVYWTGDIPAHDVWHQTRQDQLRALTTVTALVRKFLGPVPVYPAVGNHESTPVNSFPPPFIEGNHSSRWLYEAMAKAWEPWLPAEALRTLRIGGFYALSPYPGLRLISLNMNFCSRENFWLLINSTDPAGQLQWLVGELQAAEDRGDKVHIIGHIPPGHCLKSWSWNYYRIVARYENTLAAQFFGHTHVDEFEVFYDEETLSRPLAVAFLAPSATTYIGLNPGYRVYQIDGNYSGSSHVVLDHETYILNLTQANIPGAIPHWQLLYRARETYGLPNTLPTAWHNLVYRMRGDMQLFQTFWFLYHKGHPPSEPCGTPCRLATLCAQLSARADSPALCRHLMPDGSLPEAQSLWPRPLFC
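Human placenta-derived ASM preincubated with compound 10 min at room temperature, then reacted with 9 uM (final) fluorogenic HMU-PC substrate for 60 min at 37 C. Stop solution raises pH to 10; fluorescence read at Ex 386/Em 447 nm.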
Starred values were filed as active, the others as inactive; i = inactive; ? = inconclusive; . = no result given; ! = a repeat was not active; [ ] = dose if it differs, or a comment. Most compounds without a hit are left out; they make up all but 1.4% or so of the library. Unless noted, the call rests on the fitted dose curve; in most records, active means well fitted curve in the direction sought with a large enough effect; inconclusive means small, poorly fitted or top-dose-only effect, or another doubt; inactive means no such curve, though single readings can be large; an effect the other way counts as inactive or inconclusive.

SMILES | 12-LOX inh | Vif-APOBEC3G blk | Vif-A3F inh | pAkt inh | PTAP TSG101 blk | S-ASM inh
O=C(Cn1cc([N+](=O)[O-])cn1)N1N=C(C(F)F)CC1(O)C(F)F (stereo not drawn) | -2% | 1% | -10% | i | 1% | 1%
C/C(=N\NC(=S)Nc1cccc(C)c1)c1cc2ccccc2o1 | 35µM* | 0% | -6% | i | -3% | -12%
CSC1=N/C(=C\c2ccc(I)o2)C(=O)S1 | 5.6µM* | . | . | . | . | .
O=C(c1cccc(Cl)c1)N1CCC2(CC1)Cc1ccccc1NC2=O | 15% | . | . | . | . | .
COc1ccc(C(=O)N2CCN(C3CCCCC3)CC2)cc1OC | 0.63µM* | 6% | 1% | i | -4% | 14%
O=S(=O)(c1cc(F)ccc1F)N1CCN(Cc2cccc3cccnc23)CC1 | 16µM* | . | . | . | . | .
COc1ccc2nc(S(=O)Cc3ncc(C)c(OC)c3C)[nH]c2c1 (stereo not drawn) | 22µM*! | 2% | 5% | i | 0% | 1%
COc1cc(/C=C/c2nc3ccccc3s2)cc(OC)c1O | ? | -17% | ? | i | 1% | 99%
COCc1cn(C[C@H]2C[C@@H](NCc3cccnc3)[C@H](O)[C@@H]2O)nn1 | 22µM* | . | . | . | . | .
O=C(Nc1ccc(C(O)(C(F)(F)F)C(F)(F)F)cc1)c1ccc(Br)cc1 | 2% | . | . | . | . | .
CCOC(=O)c1ccc(CC(=O)c2oc3cc(O)ccc3c2C)o1 | 16µM* | -6% | -14% | i | -4% | 2%
NC(=O)CCS(=O)(=O)CCN1CCN(S(=O)(=O)c2ccccc2)CC1 | 3% | . | . | . | . | .
CCC12CN3CC(CC)(CN(C1)C3c1ccc(C(C)C)cc1)C2=O (stereo not drawn) | 56% | . | . | . | . | .
O=C(c1ccc(Cl)cc1)N1CC2(CCN(C3COC3)C2)Cc2ccccc21 (stereo not drawn) | 40µM* | . | . | . | . | .
Cc1cccc(N/N=C/c2ccc(F)c(F)c2)c1 | 5.6µM* | . | . | . | . | .
C#CCOc1c(Br)cc(/C=C2/C(=O)ON=C2C)cc1OCC | 11µM* | -1% | -15% | i | -6% | -3%
c1ccc(CN2CCN(Cc3c[nH]c4ccccc34)CC2)cc1 | 8% | 1% | -3% | i | 1% | -1%
O=C(NCc1ccccc1)NC1CC2CCC(C1)N2Cc1ccco1 (stereo not drawn) | -1% | -1% | -7% | i | -2% | -1%
COc1ccc(CCNC(=S)NCCc2c[nH]c3ccccc23)cc1 | 45µM* | 4% | 12% | i | -4% | -6%
O=C(N/N=C/c1ccc(Cl)cc1Cl)c1cccc(F)c1 | 13% | 1% | -2% | i | -4% | -7%
CC(NC(=O)c1ccc(-c2ccco2)cc1)c1ccccc1 (stereo not drawn) | 13µM* | . | . | . | . | .
CCN(Cc1ccc2c(c1)OCO2)C(=O)NCc1nc(C)cs1 | 2% | . | . | . | . | .
Cc1ccc(NC(=O)CSCc2cc(=O)n3oc(C)cc3n2)cc1 | -37% | . | . | . | . | .
CSC1=N/C(=C\c2ccc(C)o2)C(=O)S1 | 45µM* | -7% | 3% | i | -11% | -11%
COc1ccc(NC(=O)Nc2cccc(-c3ccc(N4CCOCC4)nn3)c2)cc1F | 10% | . | . | . | . | .
SMILES | 12-LOX inh | Vif-APOBEC3G blk | Vif-A3F inh | pAkt inh | PTAP TSG101 blk | S-ASM inh
CCCc1cc(=O)oc2cc(OC(C)C(=O)NCc3ccc(S(N)(=O)=O)cc3)ccc12 (stereo not drawn) | -8% | . | . | . | . | .
CC1CCC(NC(=O)c2cc(-c3ccccc3)nc3ccccc23)CC1 (stereo not drawn) | 0.79µM* | . | . | . | . | .
O=c1c2cc(Cl)ccc2ncn1Cc1coc(-c2cccs2)n1 | -18% | . | . | . | . | .
COc1ccccc1NC(=O)C(C)OC(=O)c1cccnc1 (stereo not drawn) | 4% | . | . | . | . | .
Cc1ccc(-c2ccc(/C=C/C(=O)c3ccccc3)o2)cc1Cl | 11µM* | . | . | . | . | .
CCOC(=O)C1=C(C)OC(N)=C(C#N)C1C1CCCCC1 (stereo not drawn) | -4% | -15% | -5% | -118%* | -2% | -5%
CCOc1ccc(N(CC(=O)NCc2ccc(Cl)cc2Cl)S(C)(=O)=O)cc1 | 1% | . | . | . | . | .
O=S1(=O)N[C@@H](Cc2ccccc2)COc2cc(NCCCN3CCOCC3)ccc21 | 50µM* | . | . | . | . | .
COc1cc(OC)cc(-c2nnc(SCC(=O)N3CCCc4ccccc43)o2)c1 | -2% | -6% | 2% | -116%* | -4% | -6%
CC(=O)NCC(=O)N1Cc2ccccc2CC2(CCCN(CC3CCNC3)C2)C1 (stereo not drawn) | 4%[6.33 µM] | . | . | . | . | .
Cc1cccc(NCc2n[nH]c(=S)n2-c2ccccc2)c1 | ? | 1% | -1% | i | -2% | 1%
Cc1ccc(NC(=S)NC(=O)C2CCCCC2)c(Br)c1 | 32µM* | 0% | ? | i | 0% | -4%
Oc1ccc(-c2csc(-c3cccnc3)n2)cc1O | 10% | ? | -26% | i | -3% | 2%
COc1ccc(CNC[C@H]2Cn3c(-c4ccc(Cl)cc4)cnc3CO2)cc1 | 45µM* | . | . | . | . | .
Cn1c(=O)cc(C(=O)NC2CCCc3c2[nH]c2ccccc32)c2ccccc21 (stereo not drawn) | 40µM* | . | . | . | . | .
O=C(O)C1Nc2c(Cl)cc(Cl)cc2C2C=CCC12 (stereo not drawn) | . | 1% | -2% | i | -20% | -1%
CC(=C1SC(=S)NC1=O)c1ccc(Cl)c(O)c1 | 28µM* | . | . | . | . | .
COc1ccc(OCC(=O)Nc2ccc(OC)c3ncccc23)cc1 | 14% | . | . | . | . | .
S=c1[nH]nc(-c2cc(-c3ccccn3)nc3ccccc23)o1 | -19% | 1% | -8% | i | -6% | 11%
O=S(=O)(O)c1ccc(O)c2cc(Nc3ccccc3)ccc12 | 32µM* | -2% | 2% | i | -14% | 48%
N=C1/C(=C\c2coc3ccccc3c2=O)C(=O)N=C2SC=CN12 | 20µM* | ? | ? | i | ? | 4%
Cc1cccc(C(=O)OCc2nc(N)c3ccccc3n2)c1 | 1% | . | . | . | . | .
